Active and inactive are the calls of the source. The calls were made as follows: active = hit-call score of the fitted dose curve at least 0.9, where 1 is the maximum; inactive = score below 0.9.
Tests used:
[1] = read-out: Vascular cell adhesion molecule 1 (VCAM1), VCAM1 (gene 7412); assay: BSK_CASM3C_VCAM1: BioMAP Diversity Plus: CASM3C Assay for Vascular cell adhesion molecule 1 (VCAM1) Biomarker Activity (AID 2283055); conditions: primary human coronary artery smooth muscle cells; actives raise or lower the signal;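 also: VCAM-1 protein level quantified by ELISA on the cells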
[2] = read-out: Collagen III, COL3A1 (gene 1281); assay: BSK_hDFCGF_CollagenIII: BioMAP Diversity Plus: hDFCGF Assay for Collagen III Biomarker Activity (AID 2283056); conditions: primary human foreskin fibroblasts; actives raise or lower the signal
How it was run: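 Human foreskin fibroblast primary cultures sampled 24 h after dosing; Collagen III quantified by ELISA. Signal fitted bidirectionally against DMSO baseline.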

[3] = read-out: Epidermal growth factor receptor (EGFR), EGFR (gene 1956); assay: BSK_hDFCGF_EGFR: BioMAP Diversity Plus: hDFCGF Assay for Epidermal growth factor receptor (EGFR) Biomarker Activity (AID 2283057); conditions: primary human foreskin fibroblasts; actives raise or lower the signal
How it was run: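 Primary human foreskin fibroblasts were exposed to compound for 24 h, after which cell-surface EGFR was quantified by ELISA. Activity was fitted bidirectionally against the DMSO negative control as baseline.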

[4] = read-out: Interleukin-8 (IL8), CXCL8 (gene 3576); assay: BSK_hDFCGF_IL8: BioMAP Diversity Plus: hDFCGF Assay for Interleukin-8 (IL8) Biomarker Activity (AID 2283058); conditions: primary human foreskin fibroblasts; actives raise or lower the signal
How it was run: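 Primary human foreskin fibroblasts (hDFCGF system) dosed with chemical; IL-8 measured by ELISA 24 hours later. Bidirectional curve fitting relative to DMSO baseline; cytotoxicity tracked in parallel cultures by SRB total protein staining.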

[5] = BSK_hDFCGF_Proliferation: Cell Proliferation Assessment in the BioMAP Diversity Plus: hDFCGF Assay (AID 2283059); conditions: primary human foreskin fibroblasts;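 also: curves fitted for both rise and fall of signal versus DMSO baseline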
How it was run: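 Steps: dose primary human dermal fibroblasts (foreskin); […] fix in 10% TCA; stain with 0.1% SRB; read 560 nm; fit gain or loss of signal against DMSO.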

[6] = read-out: Macrophage colony-stimulating factor (MCSF), CSF1 (gene 1435); assay: BSK_hDFCGF_MCSF: BioMAP Diversity Plus: hDFCGF Assay for Macrophage colony-stimulating factor (MCSF) Biomarker Activity (AID 2283060); conditions: primary human foreskin fibroblasts; actives raise or lower the signal
How it was run: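 Human foreskin fibroblast primary cultures; M-CSF measured by ELISA 24 hours after chemical dosing. Bidirectional fitting relative to DMSO, with overt cytotoxicity tracked by parallel SRB total-protein staining (0.1% SRB, 10% TCA fixation, 560 nm).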

[7] = BSK_hDFCGF_SRB: Viability Assessment in the BioMAP Diversity Plus: hDFCGF Assay (AID 2283061); conditions: primary human foreskin fibroblasts;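 also: cells exposed to compound for 24 h before the read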
How it was run: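 Human foreskin fibroblasts in 96-well plates were treated 24 h. Total protein was measured by 0.1% SRB staining after 10% TCA fixation, read at 560 nm. Data were fitted bidirectionally against DMSO.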

[8] = read-out: TIMP metallopeptidase inhibitor 1 (TIMP1), TIMP1 (gene 7076); assay: BSK_hDFCGF_TIMP1: BioMAP Diversity Plus: hDFCGF Assay for TIMP metallopeptidase inhibitor 1 (TIMP1) Biomarker Activity (AID 2283062); conditions: primary human foreskin fibroblasts; actives raise or lower the signal
How it was run: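 Human foreskin fibroblast primary cultures dosed for 24 h; secreted/surface TIMP-1 quantified by ELISA. Bidirectional curve fitting against DMSO baseline; cytotoxicity tracked in parallel cultures by SRB total-protein staining.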

[9] = read-out: Monokine induced gamma interferon (MIG), CXCL9 (gene 4283); assay: BSK_hDFCGF_MIG: BioMAP Diversity Plus: hDFCGF Assay for Monokine induced gamma interferon (MIG) Biomarker Activity (AID 2283063); conditions: primary human foreskin fibroblasts; actives raise or lower the signal
How it was run: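 MIG/CXCL9 measured by ELISA 24 h after dosing primary human skin fibroblasts. Activity fitted in both directions against DMSO controls. Cytotoxicity was checked in parallel cultures by SRB staining read at 560 nm.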

[10] = read-out: Matrix Metallopeptidase 1 (MMP1), MMP1 (gene 4312); assay: BSK_hDFCGF_MMP1: BioMAP Diversity Plus: hDFCGF Assay for Matrix Metallopeptidase 1 (MMP1) Biomarker Activity (AID 2283064); conditions: primary human foreskin fibroblasts; actives raise or lower the signal
How it was run: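 hDFCGF primary fibroblasts (human foreskin); chemical added; 24 h; MMP1 by ELISA; bidirectional fit vs DMSO.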

Measured: AC50

CC(C)(c1ccccc1)c1ccc(O)c(C(C)(C)c2ccccc2)c1
active: [1] 29.3 µM | [2] 2.94 µM | [3] 3.45 µM | [4] 5.4 µM | [5] 2.82 µM | [6] 3.63 µM | [7] 3.57 µM | [8] 4.07 µM | [9] 4.86 µM | [10] 4.05 µM

Cn1sc(Cl)cc1=O
active: [1] 20 µM | [2] 33.6 µM | [3] 33.6 µM | [4] 37.9 µM | [5] 1.77 µM | [6] 25.6 µM | [8] 29.8 µM | [9] 27.9 µM | [10] 32.8 µM

CCOP(=S)(OCC)SCSP(=S)(OCC)OCC
active: [2] 10 µM | [5] 31.6 µM
not listed: [7]
inactive: all other assays above

CCNc1nc(NC(C)(C)C)nc(SC)n1
not listed: [7]
inactive: all other assays above

ClC1=C(Cl)[C@]2(Cl)[C@H]3[C@H]([C@H]4C=C[C@H]3C4)[C@@]1(Cl)C2(Cl)Cl
active: [2] 4.4 µM | [5] 8.76 µM | [6] 0.492 µM
not listed: [7]
inactive: all other assays above

CC(C)c1ccc(CO)cc1
not listed: [7]
inactive: all other assays above

CCOP(=S)(OCC)SCCS(=O)(=O)CC
not listed: [7]
inactive: all other assays above

O=C(O)C(Cl)(Cl)Cl
not listed: [7]
inactive: all other assays above

C=C(C)C(=O)[O][Sn]([CH2]CCC)([CH2]CCC)[CH2]CCC
active: [1] 0.148 µM | [2] 0.374 µM | [4] 0.148 µM | [5] 0.15 µM | [6] 0.148 µM | [8] 0.344 µM | [9] 0.148 µM | [10] 0.148 µM
inactive: [3]

CC1(C)Cc2cccc(O)c2O1
not listed: [7]
inactive: all other assays above

CCOC(=O)/C=C(C)/C=C/C[C@@H](C)CCCC(C)C
inactive: [3] | [4]
active: [1] 20 µM | [2] 8.64 µM | [5] 9.55 µM | [6] 20 µM | [8] 26.6 µM | [9] 33.2 µM | [10] 32.4 µM

Oc1c(I)cc(I)cc1I
active: [2] 4.24 µM | [5] 8.03 µM
not listed: [7]
inactive: all other assays above

COP(=S)(OC)Oc1cc(Cl)c(Cl)cc1Cl
active: [1] 16.5 µM | [2] 20 µM
not listed: [6]
inactive: all other assays above

O=[N+]([O-])c1ccc2c3c(cccc13)CC2
active: [5] 27.7 µM | [6] 10.6 µM
not listed: [7]
inactive: all other assays above

Nc1cccc2ccccc12
inactive: [1] | [3] | [4] | [9]
active: [2] 27.1 µM | [5] 13.6 µM | [6] 20 µM | [8] 27.7 µM | [10] 33.1 µM

C[C@@H]1C[C@@H]([C@H](O)CC2CC(=O)NC(=O)C2)C(=O)[C@@H](C)C1
active: [1] 0.926 µM | [4] 7.54 µM | [5] 4.27 µM | [6] 4.1 µM | [8] 2.49 µM | [9] 4.4 µM | [10] 3.37 µM
inactive: [3]

BrCCBr
not listed: [7]
inactive: all other assays above

NC(=S)Nc1ccccc1
not listed: [7]
inactive: all other assays above

Oc1cccc2cccnc12
active: [2] 3.47 µM | [3] 0.275 µM | [5] 0.852 µM | [6] 0.301 µM | [8] 0.201 µM | [9] 0.169 µM | [10] 0.927 µM
inactive: [1] | [4]

CC(C)(C)CC(C)(C)c1ccc(O)cc1
active: [1] 12 µM | [2] 8.27 µM | [3] 20 µM | [4] 10.6 µM | [5] 8.07 µM | [6] 7.74 µM | [8] 8.77 µM | [9] 9.02 µM | [10] 6.98 µM

NC(=O)O
not listed: [7]
inactive: all other assays above

O=C(OC1CCCCC1)c1ccccc1C(=O)OC1CCCCC1
active: [2] 5.33 µM | [3] 20.9 µM | [4] 34.9 µM | [5] 10.2 µM | [6] 11 µM | [8] 14.3 µM | [9] 16.4 µM | [10] 20.9 µM
inactive: [1]

C=CC(=O)OCCCCCC(C)C
not listed: [7]
inactive: all other assays above

CC(C)(C)c1cc(O)ccc1O
active: [1] 23.7 µM | [2] 5.6 µM | [3] 5.78 µM | [4] 9.21 µM | [5] 0.472 µM | [6] 5.23 µM | [8] 4.45 µM | [9] 4.42 µM | [10] 6.21 µM

CCCCC(CC)CO[N+](=O)[O-] (centres undefined)
active: [1] 34.1 µM
not listed: [7]
inactive: all other assays above

O=C(Nc1ccc2[nH]ccc2c1)c1cc2cc(F)ccc2n1Cc1cccc(F)c1
inactive: [3]
active: [1] 29.2 µM | [2] 1.93 µM | [4] 5.96 µM | [5] 2.53 µM | [6] 3.18 µM | [8] 3.93 µM | [9] 4.77 µM | [10] 3.37 µM

O=[N+]([O-])c1ccc(O)c([N+](=O)[O-])c1
not listed: [7]
inactive: all other assays above

CCC(C)(C)c1ccc(O)c(C(C)(C)CC)c1
active: [1] 12.2 µM | [2] 7.28 µM | [4] 10.4 µM | [5] 9.6 µM | [6] 8.2 µM | [8] 8.53 µM | [9] 8.09 µM | [10] 10.7 µM
inactive: [3]

ClCC(Cl)CCl
not listed: [7]
inactive: all other assays above

Nc1ccc(-c2ccc(N)c(Cl)c2)cc1Cl
active: [5] 0.922 µM
not listed: [7]
inactive: all other assays above

COc1cc(OC)nc(NC(=O)NS(=O)(=O)c2ncccc2C(=O)N(C)C)n1
not listed: [7]
inactive: all other assays above

COP(=S)(OC)Oc1ccc(Sc2ccc(OP(=S)(OC)OC)cc2)cc1
active: [5] 20 µM
not listed: [7]
inactive: all other assays above

CC(=O)C(Cl)C(=O)N(C)C (centres undefined)
active: [1] 12 µM | [2] 13.8 µM | [5] 26 µM
not listed: [6] | [7]
inactive: all other assays above

COP(=S)(OC)Oc1ccc(S(=O)(=O)N(C)C)cc1
active: [5] 28.2 µM
not listed: [7]
inactive: all other assays above

Oc1ccc(-c2ccccc2)cc1
not listed: [7]
inactive: all other assays above

Source: PubChem BioAssay (EPA / NIEHS)
